Screen size: about 310,000 compounds; about 14,000 (4.5%) showed an effect of 50% or more. Effects have a minus sign here. What follows is part of a selection rich in strong results, with near analogues and random picks from the rest.
biological target: human ether-à-go-go-related gene (hERG) potassium channel (human, UniProt Q12809); assay: primary screen, population patch clamp on CHO cells stably expressing hERG; higher = less effect of the substance
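Note: peak tail current of the secondary pulse compared with the same well before compound.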

Chain of human ether-à-go-go-related gene (hERG) potassium channel (Q12809 whole entry, looked up): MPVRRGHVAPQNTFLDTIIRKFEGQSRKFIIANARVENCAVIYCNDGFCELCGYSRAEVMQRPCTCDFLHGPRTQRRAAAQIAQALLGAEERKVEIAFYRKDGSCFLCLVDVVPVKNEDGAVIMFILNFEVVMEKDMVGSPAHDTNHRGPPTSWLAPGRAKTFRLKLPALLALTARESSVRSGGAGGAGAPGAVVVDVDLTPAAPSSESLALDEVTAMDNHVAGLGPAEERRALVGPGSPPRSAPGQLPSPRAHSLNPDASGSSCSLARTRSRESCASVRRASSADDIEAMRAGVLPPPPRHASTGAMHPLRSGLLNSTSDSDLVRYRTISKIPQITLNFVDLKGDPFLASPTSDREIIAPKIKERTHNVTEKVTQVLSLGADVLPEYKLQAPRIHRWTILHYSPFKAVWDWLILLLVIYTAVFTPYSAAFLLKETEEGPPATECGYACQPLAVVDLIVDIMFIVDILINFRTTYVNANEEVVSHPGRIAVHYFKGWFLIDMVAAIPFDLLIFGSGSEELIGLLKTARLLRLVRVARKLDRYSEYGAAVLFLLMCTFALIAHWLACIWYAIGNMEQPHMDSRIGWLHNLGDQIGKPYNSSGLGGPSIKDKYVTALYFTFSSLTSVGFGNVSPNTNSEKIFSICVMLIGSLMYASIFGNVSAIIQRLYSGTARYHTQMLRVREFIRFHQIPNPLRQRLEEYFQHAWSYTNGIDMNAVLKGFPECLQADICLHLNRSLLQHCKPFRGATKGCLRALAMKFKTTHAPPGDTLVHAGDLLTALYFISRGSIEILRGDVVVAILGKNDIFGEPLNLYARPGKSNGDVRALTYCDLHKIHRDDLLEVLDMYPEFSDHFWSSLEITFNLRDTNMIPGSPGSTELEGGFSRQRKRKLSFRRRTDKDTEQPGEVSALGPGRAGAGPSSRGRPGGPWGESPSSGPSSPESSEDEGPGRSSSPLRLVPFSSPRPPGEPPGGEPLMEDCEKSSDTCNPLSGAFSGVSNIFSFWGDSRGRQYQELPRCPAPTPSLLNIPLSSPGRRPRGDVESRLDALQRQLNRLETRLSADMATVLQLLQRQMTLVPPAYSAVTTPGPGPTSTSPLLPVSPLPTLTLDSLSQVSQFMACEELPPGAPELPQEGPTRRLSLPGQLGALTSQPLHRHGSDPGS

| SMILES | hERG current change (%, negative = inhibition) at 10uM [%] |
| --- | --- |
| NC(=O)CSc1nccn1Cc1ccccc1 | 7.57 |
| CCCn1c(=O)c2c(nc3n2CCCN3CCc2ccc(OC)c(OC)c2)n(C)c1=O | -23.7 |
| O=C(Nc1cccc(Cl)c1)c1ccc(NCC2CCCO2)c([N+](=O)[O-])c1 (stereo not shown) | -2.53 |
| COc1ccc2[nH]c(O)c(NC(C)=O)c2c1 | 1.61 |
| CCN(CC(=O)Nc1ccc(C(=O)OC)cc1)C1CCCCC1 | -1.85 |
| CCOC(=O)c1ccc(N(CC(=O)NCC2CCCO2)C(=O)CCC(=O)Nc2cc(C)on2)cc1 (stereo not shown) | 9.99 |
| CC(C)[C@@H](C(=O)NC1CC1)N1C(=O)N2CCc3c([nH]c4ccccc34)[C@@]2(C)C1=O | -6.45 |
| COc1ccc(Cl)cc1NC(=O)CCCNC(=O)c1ccc(Cl)cc1 | -4.84 |
| CCNC(=S)N1CCN(C(c2ccccc2)c2ccccc2)CC1 | 2.6 |
| Cc1occc1C(=O)N1CCCC(N2CCN(c3cccc(C(F)(F)F)c3)CC2)C1 (stereo not shown) | -38.9 |
| CCN(CC)S(=O)(=O)c1cccc(-c2nnc(SCC(N)=O)n2CCc2ccccc2)c1 | -37.3 |
| CC1CCC(NC(=O)c2nn(C)c3c2CSc2ccccc2-3)CC1 (stereo not shown) | 3.11 |
| CCN(CC(=O)NCc1ccc(Cl)cc1)C(=O)CCc1ccccc1 | -58.7 |
| NC1=NC(=Nc2ccc(Cl)cc2)c2ccccc21 | -3.81 |
| COc1cccc(NC(=O)CCC2CCN(C(=O)c3cccc(NC(C)=O)c3)CC2)c1 | -28.4 |
| NNC(=O)c1cc2c(s1)-c1cc(Cl)ccc1SC2 | 10.3 |
| COc1cccc(OCCOc2ccc(/C=C3\C(=N)N4N=C(S(C)(=O)=O)SC4=NC3=O)cc2OC)c1 | 23.4 |
| CCOc1ccc(Br)cc1C(=O)N/N=C/c1ccccn1 | -40.8 |
| CS(=O)(=O)N1CCN(C(=O)c2cc3ccccc3oc2=O)CC1 | -0.0734 |
| OC1(c2cccc(C(F)(F)F)c2)CCN(CCN2CCCCC2)CC1 | -3.82 |

| SMILES | hERG current change (%, negative = inhibition) at 10uM [%] |
| --- | --- |
| COc1ccc(-n2c(C)cc(C(=O)CSc3nnc(-c4ccoc4C)n3C)c2C)cc1 | -31.1 |
| COc1ccccc1N1CCN(CCC(=O)Nc2cccc(Cl)c2)CC1.Cl | -62.8 |
| Cc1cccc(Nc2ccccc2C(=O)O)c1C | 2.88 |
| O=C(c1cc(F)c(F)cc1Cl)N1CCN(c2ccc([N+](=O)[O-])c3ncccc23)CC1 | -67.4 |
| Cc1c2cnn(CC(=O)N3CCC4(CC3)OCCO4)c(=O)c2c(C)n1Cc1ccc(F)cc1 | -7.31 |
| Cc1cc(C)n(-c2cc(N3CCN(S(=O)(=O)c4ccc5ccccc5c4)CC3)ccc2[N+](=O)[O-])n1 | -1.13 |
| Cc1c(O)ccc2c(CN(C)Cc3ccccc3)cc(=O)oc12 | 10.2 |
| Cc1ccc(CNC(=O)CSc2nc(C)cs2)cc1 | 15.4 |
| CCn1cc(CNC(=O)c2cc(-c3cc(OC)ccc3OC)nc3ccccc23)c(C)n1 | -53.9 |
| CCn1c(-c2cc(OC)c(OC)c(OC)c2)n[nH]c1=S | 12.1 |
| CCCCn1nc(C(=O)N(CC)CC(=O)Nc2c(F)cccc2F)c2ccccc2c1=O | -7.72 |
| CC(C)C[C@@H](CO)N1CCN(CCCc2ccccc2)CCC1=O | -31.1 |
| Cc1ncc([N+](=O)[O-])n1CCOC(=O)NC(Nc1ccc(F)cc1)C(Cl)(Cl)Cl (stereo not shown) | -54.6 |
| NC(=O)CCn1c(C(=O)c2cccc([N+](=O)[O-])c2)c2ccccc2[n+]1[O-] | 4.25 |
| COc1cc(OC)nc(NC(=S)NC(=O)c2ccccc2)n1 | 23.1 |
| Cc1cc(C)nc(/N=C(\N)Nc2ccc(OCCC(C)C)cc2)n1 | -71.8 |
| COc1ccc(-c2nc(Cn3c(SCc4ccc(F)cc4)nc4ccncc43)c(C)o2)cc1OC | -55.6 |
| COc1cccc(Cl)c1NC(=O)N1CCN(c2ccnc3cc(Cl)ccc23)CC1 | -44.1 |
| Cn1c(N)c(C(=O)COC(=O)C23CC4CC(CC(C4)C2)C3)c(=O)n(C)c1=O | -22.6 |
| COc1ccc(C(O)(CCc2ccccc2)CCN2CCCCC2)cc1.Cl (stereo not shown) | -17.5 |

| SMILES | hERG current change (%, negative = inhibition) at 10uM [%] |
| --- | --- |
| Cc1cc(C)cc(N(CC(=O)NCC2CCCO2)C(=O)CCC(=O)Nc2nccs2)c1 (stereo not shown) | 12.8 |
| CN(C)CC1CCCCC1OC(=O)c1ccc(Br)cc1.Cl (stereo not shown) | -7.82 |
| O=C1CCN(Cc2ccccc2)CCN1[C@H](COc1ccccc1)c1ccccc1 | -57.9 |
| Cc1cccc(-c2cc3nc4c(c(N5CCC6(CC5)OCCO6)n3n2)CCCC4)c1 | 10.2 |
| CCC(=O)Nc1cc(-c2nnc(OC)c3ccccc23)ccc1N1CCOCC1 | -5.46 |
| CC(=O)N/C(=C/c1ccc(OC(F)F)cc1)C(=O)O | 3.4 |
| CCC(=O)N1CCN(c2ccc(Cl)cc2NC(=S)NC(=O)c2ccco2)CC1 | -0.88 |
| Cc1cc(-c2nnc(CSc3nnc(NC(=O)c4ccc(C(C)(C)C)cc4)s3)o2)ccc1[N+](=O)[O-] | 4.92 |
| Cc1cc(C)cc(NC(=O)C(NCC2CCCO2)c2ccccc2)c1.O=C(O)C(=O)O (stereo not shown) | -35.5 |
| Cc1cc(NC(=O)CSc2nnc(-c3ccncc3)n2Cc2ccccc2)n(-c2ccccc2)n1 | -58.8 |
| CCCCN(CCCC)CC(O)COc1ccc(Br)cc1 (stereo not shown) | -74.4 |
| C/C(=N\Nc1ncc(Cl)cc1Cl)c1ccc(OC(F)F)cc1 | -50.2 |
| Cc1sc2c(c1C)c(=O)n(-c1ccc(Cl)cc1)c(=O)n2Cc1cc(=O)n2ccccc2n1 | -36.4 |
| Cc1cc(NC(=O)NC(=O)c2ccccc2F)no1 | 13.7 |
| O=C(COC(=O)c1cccc(OC(F)F)c1)NC(=O)NC1CCCCC1 | 11.1 |
| Cc1cc(C)c2sc(NC(=O)C3=COCCO3)nc2c1 | -11.6 |
| COc1ccc(OC)c(C2N(c3cc(C)on3)C(=O)C3CCCN32)c1 (stereo not shown) | 10.8 |
| Cc1cc(C(=O)CSc2nc(N)cc(N)n2)c(C)n1-c1cccc(C(F)(F)F)c1 | -64.4 |

Reference: paper PMC4336329 (PLoS ONE, 2015)
